# From PubChem
# Hits are enriched below; roughly 2.8% of the tested compounds scored in any of these assays.
# PMP22 txn – modulates PMP22 transcription in S16 Schwann cells; S16 Pmp22-F2sN Schwann cells, FLuc/NLuc coincidence luminescence, 24 h; 43,000 tested, 2% active; Potency, µM (highest dose often 57.5 µM), for inactives: at the highest dose activity change, negative = inhibition, most hits filed as inhibitors; active means clear falling dose curves in both reporters; inconclusive means both reporters move, but less clearly or upward; inactive means either reporter flat; the % is the NLuc reporter signal; further: on the % scale 0 is the no-effect control and ±100 the full control effect
#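 S16(c9) Schwann cells with FLuc/NLuc coincidence reporter in the Pmp22 3' UTR; compounds pin-transferred, 24 h at 37C. Dual-luciferase read: FLuc first, then NLuc after Stop&Glo, each 10 min at room temperature.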
# GALC G270D act – galactocerebrosidase G270D activity enhancement, cell-based; P54803; 145M-Twi-hGALC-G270D cells (Twitcher mouse brain line with human GALC G270D), HMU-beta-Gal fluorescence, 48 h; Potency, µM (top dose mostly 57.5 µM), hits mostly activators; 45,000 tested, 0.1% active; AID 1159614; further: 0% is about no effect; nearly all actives have a fitted effect of over 65% in size
# Target sequence (P54803 whole entry G286D): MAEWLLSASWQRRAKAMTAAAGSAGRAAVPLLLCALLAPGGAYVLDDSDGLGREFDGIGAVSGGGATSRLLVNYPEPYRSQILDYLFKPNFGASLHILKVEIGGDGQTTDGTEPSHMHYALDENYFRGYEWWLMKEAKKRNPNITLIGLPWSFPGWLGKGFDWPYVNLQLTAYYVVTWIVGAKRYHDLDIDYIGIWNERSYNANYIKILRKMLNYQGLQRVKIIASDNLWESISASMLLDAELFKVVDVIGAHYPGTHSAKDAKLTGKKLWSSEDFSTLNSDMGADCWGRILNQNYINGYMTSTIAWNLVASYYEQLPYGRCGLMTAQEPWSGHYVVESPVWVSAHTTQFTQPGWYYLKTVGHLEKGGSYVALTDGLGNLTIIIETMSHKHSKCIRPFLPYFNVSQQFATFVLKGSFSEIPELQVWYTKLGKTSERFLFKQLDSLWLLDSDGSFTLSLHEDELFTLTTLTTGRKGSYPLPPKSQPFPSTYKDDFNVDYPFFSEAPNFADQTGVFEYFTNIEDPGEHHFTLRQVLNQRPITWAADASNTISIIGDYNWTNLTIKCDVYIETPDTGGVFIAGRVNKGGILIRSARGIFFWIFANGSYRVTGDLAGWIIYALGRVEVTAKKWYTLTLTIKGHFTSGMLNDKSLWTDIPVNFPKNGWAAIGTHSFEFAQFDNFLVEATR
#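 Brain-derived Twitcher mouse 145M-Twi cells stably expressing human GALC-G270D or wild-type GALC, treated live, then residual GALC activity read by fluorescence of HMU-b-Gal substrate (0.1 mM final) in citrate-phosphate buffer pH 5.2 with sodium taurocholate. Signal increase indicates enhancement.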
# mTORC1 inh – inhibitors of mTORC1 signaling in Tsc2-/- p53-/- MEF cells; Tsc2-/- p53-/- MEF, phospho-rpS6 immunofluorescence/PI, 24 h; Potency, µM (titrated, usually from 38.3 µM), without a hit: at the top dose activity change, negative = inhibition, most hits filed as inhibitors; 44,000 tested, 0.78% active;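 further: plate controls were DMSO for no effect and rapamycin for full effect; nearly all actives have a fitted effect of over 50% in size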
#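 Tsc2-/-, p53-/- MEFs (empty-vector stable line) in DMEM + 10% FBS were treated with compounds 24 h at 37 degree Celsius, fixed, and immunostained for phospho-rpS6 (Alexa-488) with propidium iodide counterstain. Laser-scanning cytometry gave % positive cells, normalized against 7.5 nM rapamycin and DMSO.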
# S16 viability – S16 Schwann cell cytotoxicity; S16 Pmp22-F2sN Schwann cells (luciferase reporters placed in the Pmp22 gene) viability, CellTiter-Glo, 24 h; Potency, µM (series often up to 57.5 µM), for the others: at the top dose activity change, negative = cytotoxicity, hits mostly cytotoxic; 43,000 tested, 0.48% active; AID 1508642; further: on the % scale 0 is the no-effect control and ±100 the full control effect; nearly all actives have a fitted effect of over 65% in size
#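 S16 Schwann cells carrying the Pmp22-F2sN reporter, seeded in 1536-well format, were exposed to library compounds for 24 h at 37C. Viability was read as CellTiter-Glo luminescence after 15 min at room temperature.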
# The depositor's hits bear a star; i = inactive; ? = inconclusive; . = no result shown. Unless noted, the call rests on the fitted dose curve; in most records, active means well fitted curve in the direction sought with a large enough effect; inconclusive means small, poorly fitted or top-dose-only effect, or another doubt; inactive means no such curve, though single readings can be large; an effect the other way counts as inactive or inconclusive. Potency means the concentration at half of the fitted maximal effect.
SMILES,PMP22 txn,GALC G270D act,mTORC1 inh,S16 viability
CCc1nnc(NC(=O)c2nc(S(=O)(=O)Cc3cccc(C)c3)ncc2Cl)s1,9.5µM*,i,12µM*,?
CCCCNc1oc(-c2ccc(COc3ccc(OC)cc3)o2)nc1C#N,-26%,i,-8%,-2%
Cc1cc(C)c2oc(-c3cccc(NC(=O)COc4ccc([N+](=O)[O-])cc4)c3)nc2c1,?,i,21µM*,-19%
CCCOc1ccc(C(=O)Nc2ccc(NC(=O)c3ccccc3)c(Br)c2)cc1,?,i,18µM*,?
COC(=O)c1c(C)oc2ccc(N(C(=O)Oc3ccccc3)S(=O)(=O)c3ccc(C(C)(C)C)cc3)cc12,6.6µM*,i,5%,-21%
COc1ccc(-c2cc(C(F)(F)F)nc(S(=O)(=O)CCCC(=O)Nc3cccc(O)c3)n2)cc1OC,6µM*,i,?,8.9µM*
Cc1ccc(OCC(=O)Nc2cc(-c3nc4ccccc4[nH]3)ccc2C)c(C)c1,-28%,i,-22%,10%
Cc1cccc(-n2nnnc2S(C)(=O)=O)c1,6.7µM*,i,0.41µM*,5µM*
CCOc1ccc(-c2noc(CSc3nnc(-c4ccccc4)n3-c3ccccc3)n2)cc1,?,i,2%,5%
COc1ccc(N2CCN(c3cc(C)nc4nc(-c5ccc(C)cc5)nn34)CC2)cc1,9%,i,-8%,2%
Cc1ccc(Cl)cc1N1CCN(C(=O)C2CCN(Cc3nc(-c4ccc(Cl)cc4)oc3C)CC2)CC1,?,i,-8%,?
Cc1ccc(CS(=O)(=O)c2ncc(Cl)c(C(=O)Nc3nnc(C(C)C)s3)n2)cc1,8.9µM*,i,15µM*,?
CCc1nn(CC(=O)NCc2ccccc2Cl)c(=O)c2cccn12,3%,i,2.6µM*,2%
O=C(Nc1ccccc1F)c1nc(SCc2ccc(F)cc2)ncc1Cl,-5%,i,2%,11%
Cc1ccc(-c2nc3ccccc3[nH]2)cc1NC(=O)COc1ccccc1[N+](=O)[O-],?,i,2.3µM*,-29%
COc1ccc(NC(=O)Cn2cnc3ccc(S(=O)(=O)N4CCC(C)CC4)cc3c2=O)c(OC)c1,1%,i,-2%,6%
COc1ccc(S(=O)(=O)c2c(Nc3ccccc3F)sc(C(=O)c3cccc(OC)c3)c2N)cc1,4µM*,i,-27%,?
CCOC(=O)C1CCCN(S(=O)(=O)c2ccc3c(c2)oc(=O)n3C)C1 (stereo not given),-22%,i,-3%,-9%
CCOc1ccc(NC(=O)CSc2oc(-c3ccco3)nc2S(=O)(=O)c2ccc(C)cc2)cc1,54%,i,20%,4%
CCc1c(C)c2ccc3c(c2oc1=O)CN(Cc1ccccc1)CO3,?,25µM*,-3%,?
COc1cc(Cl)c(NS(=O)(=O)c2ccc3c(c2)CC(C)N3C(=O)C2CCC2)c(OC)c1 (stereo not given),12µM*,i,-2%,?
CCOc1ccc(NC(=O)Cn2c(=O)n(CCCCCC(=O)NCc3ccccc3)c(=O)c3sccc32)cc1,?,i,?,20µM*
COc1ccc2c(c1)CC(C(=O)Nc1ccc(OC)cc1OC)CO2 (stereo not given),-15%,i,-19%,-3%
Cc1ccc(Cl)cc1N1CCN(C(=O)c2ccc(CS(=O)c3ccccc3)o2)CC1 (stereo not given),10µM*,i,?,?
CCCCCn1c(=O)[nH]c2cc(C(=O)N3CCN(c4cccc(C(F)(F)F)c4)CC3)ccc2c1=O,-27%,i,-9%,?
SMILES,PMP22 txn,GALC G270D act,mTORC1 inh,S16 viability
Cc1ccc(C)c(NC(=O)c2nc(S(=O)(=O)Cc3ccc(F)cc3)ncc2Cl)c1,7.6µM*,i,2.1µM*,?
CC1CCN(C(=O)Cn2c(=O)n(CC3CCC(C(=O)NC(C)C)CC3)c(=O)c3sccc32)CC1 (stereo not given),-43%,i,5%,1%
COc1cc(NC(=O)CSc2nc(-c3ccccc3)no2)cc(OC)c1,-25%,i,3%,-17%
CCOC(=O)c1c(-c2ccccc2)oc2ccc(N(C(C)=O)S(=O)(=O)c3ccccc3)cc12,.,.,6%,.
C#C[C@]1(OC(C)=O)CC[C@H]2[C@@H]3CCC4=C/C(=N/O)CC[C@@H]4[C@H]3CC[C@@]21CC,.,i,.,.
O=C(CSc1nc2ccsc2c(=O)n1-c1ccc(Cl)cc1)NCc1ccc(Cl)cc1,?,i,-3%,6%
CCCc1ccc(OCC(=O)N2CCN(C(=O)COc3ccc(CCC)cc3OC)CC2)c(OC)c1,.,i,.,.
Cc1ccc(Nc2nc(Nc3ccc(C)c(C)c3)nc(N3CCOCC3)n2)cc1C,0%,i,1µM*,?
COCc1oc2ccc(NS(=O)(=O)c3ccc(C)cc3)cc2c1C(=O)OC,7.1µM*,i,?,-26%
Cc1cc(NC(=O)c2ccco2)cc(-c2nc3cc(Cl)ccc3o2)c1O,?,i,12µM*,-19%
CCOC(=O)c1[nH]c2c(c1Cc1ccccc1)C(=O)CC(c1ccc(Cl)cc1)C2 (stereo not given),-22%,i,4%,?
O=C(NCc1ccccc1)N1CCc2c(sc3c2CCCC3)C1c1ccccc1 (stereo not given),7.8µM*,i,1%,?
COc1ccc(Cl)cc1NC(=O)c1c(NCc2cccnc2)sc2c1CCC(C)C2 (stereo not given),?,i,5.8µM*,?
Nc1ccc(N)c([N+](=O)[O-])c1,.,i,.,.
CCOc1ccccc1NC(=O)c1nc(S(=O)(=O)Cc2cccc(C)c2)ncc1Cl,1.7µM*,i,?,3.2µM*
Cc1ccc2oc(-c3cc(NC(=O)c4cccs4)cc(C)c3O)nc2c1,-31%,i,8%,9%
COc1cc(-c2nc3ncccn3c2Nc2ccc(C)cc2C)ccc1O,5%,i,15µM*,?
CCc1cccc(NC(=O)Cn2c(C(=O)OC)cc3occc32)c1,19%,i,0%,5%
CCOc1cc(CNc2ccc(O)cc2)cc(Cl)c1OCc1ccccc1,?,i,?,8.9µM*
Cc1c(C(=O)OCCOc2ccccc2)[nH]c2c1C(=O)CC(c1ccccc1Cl)C2 (stereo not given),5.3µM*,i,1.3µM*,?
CCOc1ccc(N(C(=O)CC(C)C)S(=O)(=O)c2ccc3c(c2)oc(=O)n3C)cc1,-15%,i,-6%,5%
CCOc1cc(CNCCSc2nnnn2C)cc(Cl)c1OCc1ccc(Cl)cc1,?,i,16µM*,-12%
CN1C(=O)Cc2cc(S(=O)(=O)CCC(=O)Nc3ccc(Cl)c(C(F)(F)F)c3)ccc21,-28%,i,-1%,-24%
